Reference: PubChem BioAssay AID1159580 (chemical genetic matrix, 2015)
Among all 5,500 compounds or so, about 2,000 (36%) were called active. About 18% were inconclusive and are not listed. No stated cut-off is given here; in the data, active means normalized growth mostly below about 0.91 (no sharp cut-off); inconclusive means no clear call, values can overlap the other calls; inactive means mostly above about 0.92. The list shows a part of the results.

Experiment: chemical genetic growth profiling, strain panel (AID 1159580);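 further: tested at 20 µM; growth read once vehicle control cultures reached saturation at 30 °C; 1 = growth at the plate median or of vehicle wells; lower values mean less growth of the strain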
Conditions: growth OD

Measured: normalized growth

Cn1nnnc1SCC1=C(C(=O)O)N2C(=O)C(NC(=O)C(O)c3ccccc3)C2SC1 (configuration not stated)
inactive: S. cerevisiae deletion strains, locus YJR075W, strain HOC1, active compounds read low 1.01 | S. cerevisiae deletion strains, locus YKL009W, strain mrt4, active compounds read low 1.01 | S. cerevisiae deletion strains, locus YKL068W, active compounds read low 1.01 | S. cerevisiae deletion strains, locus YKL085W, strain MDH1 (second series), active compounds read low 1.01 | S. cerevisiae deletion strains, locus YKL085W, strain MDH1, active compounds read low 1.01 | S. cerevisiae deletion strains, locus YKL160W, strain elf1, active compounds read low 0.95 | S. cerevisiae deletion strains, locus YKL190W, strain CNB1, active compounds read low 1.02 | S. cerevisiae deletion strains, locus YKR001C, strain vps1, active compounds read low 1 | S. cerevisiae deletion strains, locus YKR026C, strain gcn3, active compounds read low 0.974 | S. cerevisiae deletion strains, locus YKR091W, strain srl3, active compounds read low 0.981 | S. cerevisiae deletion strains, locus YLL001W, strain dnm1, active compounds read low 0.955 | S. cerevisiae deletion strains, locus YLL026W, active compounds read low 0.989 | S. cerevisiae deletion strains, locus YLL041C, strain sdh2, active compounds read low 0.968 | S. cerevisiae deletion strains, locus YLR027C, strain aat2, active compounds read low 0.982 | S. cerevisiae deletion strains, locus YLR039C, strain RIC1, active compounds read low 0.991 | S. cerevisiae deletion strains, locus YLR058C, strain SHM2, active compounds read low 1.02 | S. cerevisiae deletion strains, locus YLR102C, strain apc9, active compounds read low 1 | S. cerevisiae deletion strains, locus YLR113W, strain HOG1, active compounds read low 0.938 | S. cerevisiae deletion strains, locus YLR221C, strain rsa3, active compounds read low 0.98 | S. cerevisiae deletion strains, locus YLR258W, strain gsy2, active compounds read low 0.981 | S. cerevisiae deletion strains, locus YLR262C, strain YPT6 (second series), active compounds read low 0.973 | S. cerevisiae deletion strains, locus YLR262C, strain YPT6, active compounds read low 1.1 | S. cerevisiae deletion strains, locus YLR268W, strain sec22, active compounds read low 0.988 | S. cerevisiae deletion strains, locus YLR320W, strain mms22, active compounds read low 0.952 | S. cerevisiae deletion strains, locus YLR330W, strain CHS5, active compounds read low 1.01 | S. cerevisiae deletion strains, locus YLR342W, strain FKS1 (second series), active compounds read low 1.02 | S. cerevisiae deletion strains, locus YLR342W, strain FKS1, active compounds read low 0.972 | S. cerevisiae deletion strains, locus YLR357W, strain rsc2, active compounds read low 0.952 | S. cerevisiae deletion strains, locus YLR370C, strain arc18, active compounds read low 0.967 | S. cerevisiae deletion strains, locus YLR371W, strain rom2, active compounds read low 0.999 | S. cerevisiae deletion strains, locus YLR384C, strain iki3, active compounds read low 0.962 | S. cerevisiae deletion strains, locus YLR418C, strain cdc73, active compounds read low 1 | S. cerevisiae deletion strains, locus YML016C, strain PPZ1, active compounds read low 1.01 | S. cerevisiae deletion strains, locus YML032C, strain rad52, active compounds read low 1 | S. cerevisiae deletion strains, locus YML120C, strain ndi1, active compounds read low 0.964 | S. cerevisiae deletion strains, locus YML124C, strain tub3, active compounds read low 1.01 | S. cerevisiae deletion strains, locus YMR058W, strain fet3, active compounds read low 0.966 | S. cerevisiae deletion strains, locus YMR078C, strain ctf18, active compounds read low 1 | S. cerevisiae deletion strains, locus YMR125W, strain sto1, active compounds read low 0.973 | S. cerevisiae deletion strains, locus YMR129W, active compounds read low 0.981 | S. cerevisiae deletion strains, locus YMR205C, strain PFK2, active compounds read low 0.959 | S. cerevisiae deletion strains, locus YMR223W, strain ubp8, active compounds read low 1.01 | S. cerevisiae deletion strains, locus YMR231W, strain pep5, active compounds read low 0.971 | S. cerevisiae deletion strains, locus YMR263W, strain SAP30, active compounds read low 1.03 | S. cerevisiae deletion strains, locus YMR307W, strain GAS1, active compounds read low 0.993 | S. cerevisiae deletion strains, locus YNL067W, strain RPL9B, active compounds read low 1.03 | S. cerevisiae deletion strains, locus YNL071W, strain lat1, active compounds read low 0.978 | S. cerevisiae deletion strains, locus YNL128W, strain TEP1, active compounds read low 1.03 | S. cerevisiae deletion strains, locus YNL153C, strain GIM3, active compounds read low 1.03 | S. cerevisiae deletion strains, locus YNL183C, strain NPR1, active compounds read low 0.926 | S. cerevisiae deletion strains, locus YNL209W, strain ssb2, active compounds read low 0.982 | S. cerevisiae deletion strains, locus YNL233W, strain BNI4, active compounds read low 1.02 | S. cerevisiae deletion strains, locus YNL248C, strain rpa49, active compounds read low 0.968 | S. cerevisiae deletion strains, locus YNL250W, strain rad50, active compounds read low 1.01 | S. cerevisiae deletion strains, locus YNL271C, strain bni1, active compounds read low 1.01 | S. cerevisiae deletion strains, locus YNL298W, strain CLA4, active compounds read low 1.01 | S. cerevisiae deletion strains, locus YNL307C, strain MCK1, active compounds read low 1 | S. cerevisiae deletion strains, locus YNL322C, strain KRE1 (second series), active compounds read low 0.97 | S. cerevisiae deletion strains, locus YNL322C, strain KRE1, active compounds read low 1.02 | S. cerevisiae deletion strains, locus YNR049C, strain mso1, active compounds read low 0.972 | S. cerevisiae deletion strains, locus YNR052C, strain pop2, active compounds read low 0.997 | S. cerevisiae deletion strains, locus YOL006C, strain TOP1, active compounds read low 1.05 | S. cerevisiae deletion strains, locus YOL012C, strain htz1 0.993 | S. cerevisiae deletion strains, locus YOL147C, strain pex11, active compounds read low 0.999 | S. cerevisiae deletion strains, locus YOR001W, strain rrp6, active compounds read low 0.967 | S. cerevisiae deletion strains, locus YOR061W, strain CKA2, active compounds read low 1.02 | S. cerevisiae deletion strains, locus YOR069W, strain VPS5, active compounds read low 1.01 | S. cerevisiae deletion strains, locus YOR070C, strain gyp1, active compounds read low 0.979 | S. cerevisiae deletion strains, locus YOR080W, strain dia2, active compounds read low 0.97 | S. cerevisiae deletion strains, locus YOR083W, strain WHI5, active compounds read low 0.958 | S. cerevisiae deletion strains, locus YOR106W, strain vam3, active compounds read low 0.945 | S. cerevisiae deletion strains, locus YOR136W, strain idh2, active compounds read low 0.995 | S. cerevisiae deletion strains, locus YOR144C, strain elg1, active compounds read low 1 | S. cerevisiae deletion strains, locus YOR184W, strain ser1, active compounds read low 0.99 | S. cerevisiae deletion strains, locus YOR231W, strain MKK1, active compounds read low 0.996 | S. cerevisiae deletion strains, locus YOR265W, strain rbl2, active compounds read low 0.975 | S. cerevisiae deletion strains, locus YOR270C, strain vph1, active compounds read low 0.974 | S. cerevisiae deletion strains, locus YOR290C, strain snf2, active compounds read low 0.924 | S. cerevisiae deletion strains, locus YOR316C, strain cot1, active compounds read low 0.996 | S. cerevisiae deletion strains, locus YPL051W, strain arl3, active compounds read low 0.964 | S. cerevisiae deletion strains, locus YPL055C, strain LGE1, active compounds read low 1.07 | S. cerevisiae deletion strains, locus YPL078C, strain atp4, active compounds read low 0.968 | S. cerevisiae deletion strains, locus YPL106C, strain sse1, active compounds read low 0.958 | S. cerevisiae deletion strains, locus YPL240C, strain hsp82, active compounds read low 0.991 | S. cerevisiae deletion strains, locus YPL241C, strain CIN2, active compounds read low 1.01 | S. cerevisiae deletion strains, locus YPL256C, strain CLN2, active compounds read low 0.987 | S. cerevisiae deletion strains, locus YPR119W, strain clb2, active compounds read low 0.991 | S. cerevisiae deletion strains, locus YPR141C, strain kar3, active compounds read low 1 | S. cerevisiae deletion strains, locus YPR163C, strain tif3, active compounds read low 0.994 | S. cerevisiae deletion strains, locus YPR167C, strain met16, active compounds read low 1.01 | S. cerevisiae deletion strains, strain wtn01, active compounds read low 1 | S. cerevisiae strains, strain wild type, active compounds read low 1.02
